# Test results published in PubChem BioAssay (NCI).
# This is part of a sample that, as a whole, favours compounds with a hit. Of some 79,000 tested, about 15% had one in any assay. Values without a mark were called inactive. The source made the active and inactive calls. No stated cut-off is given here; in the data, active means growth inhibition above about 70%; inactive means the rest.
# Key:
# [1] = NCI Yeast Anticancer Drug Screen. Data for the rad52 strain (AID 147);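 further: 0% = growth of vehicle-treated control cultures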; conditions: S. cerevisiae rad52 mutant growth inhibition, stronger effect = higher value
# Method in brief: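 Measured: yeast growth inhibition. System: strain with a defined DNA damage repair alteration. Reference: vehicle-treated control cultures.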
# [2] = NCI Yeast Anticancer Drug Screen. Data for the wt1 strain (AID 149);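 further: 0% = growth of vehicle-treated wt1 cultures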; conditions: S. cerevisiae wt1 strain (SPY 50644) growth inhibition, stronger effect = higher value
# Method in brief: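 wt1 strain grown with compound or vehicle; inhibition taken from the growth difference.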
# [3] = NCI Yeast Anticancer Drug Screen. Data for the rad50EPP+ strain (AID 151);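 further: 0% = growth of vehicle-treated control cultures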; conditions: S. cerevisiae rad50 mutant strain, stronger effect = higher value
# Method in brief: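 One strain with a rad50 alteration (rad50EPP+) was compound-treated, its growth then compared to that of vehicle controls.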
# [4] = NCI Yeast Anticancer Drug Screen. Data for the mgt1 strain (AID 153); conditions: S. cerevisiae mgt1 mutant growth inhibition, stronger effect = higher value
# Method in brief: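 After exposure of the mgt1 yeast mutant to compound, growth was measured and reported as inhibition compared with vehicle controls.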
# [5] = NCI Yeast Anticancer Drug Screen. Data for the rad50 strain (AID 155);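 further: 0% = growth of vehicle-only cultures of the same strain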; conditions: S. cerevisiae rad50 strain growth inhibition, stronger effect = higher value
# Method in brief: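 DNA repair mutant yeast, compound exposure, growth read-out; inhibition is taken relative to vehicle.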
# [6] = NCI Yeast Anticancer Drug Screen. Data for the mec2-1 strain (AID 157); conditions: S. cerevisiae mec2-1 strain, stronger effect = higher value
# Method in brief: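 Test agents were screened against the mec2-1 yeast strain, with defined DNA repair or cell cycle alteration. Growth was scored as inhibition against vehicle-only controls.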
# [7] = NCI Yeast Anticancer Drug Screen. Data for the rad14 strain (AID 159);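 further: 0% = growth of vehicle-treated control cultures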; conditions: S. cerevisiae rad14 strain growth inhibition, stronger effect = higher value
# Method in brief: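 DNA repair-defective yeast, compound-exposed; % growth inhibition derived by comparison with vehicle-treated controls.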
# [8] = NCI Yeast Anticancer Drug Screen. Data for the sgs1 mgt1 strain (AID 161);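 further: 0% = growth of cultures given vehicle only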; conditions: S. cerevisiae sgs1 mgt1 strain, stronger effect = higher value
# Method in brief: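 Test agents were incubated with a DNA-repair-mutant yeast strain. Growth was then read and compared against vehicle-treated controls.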
# [9] = NCI Yeast Anticancer Drug Screen. Data for the CLN2oe strain (AID 163);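 further: 0% = growth of vehicle-only control cultures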; conditions: S. cerevisiae CLN2oe strain, stronger effect = higher value
# Method in brief: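 Here, growth inhibition in a cell-cycle-altered yeast strain after compound exposure was quantified against vehicle control growth.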
# [10] = NCI Yeast Anticancer Drug Screen. Data for the cln2 rad14 strain (AID 165);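 further: 0% = growth equal to vehicle treated cultures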; conditions: S. cerevisiae cln2 rad14 strain, stronger effect = higher value
# Method in brief: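 Growth of compound-exposed yeast (cln2 rad14 genotype) measured and expressed as inhibition relative to vehicle.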
# [11] = NCI Yeast Anticancer Drug Screen. Data for the bub3 strain (AID 167); conditions: S. cerevisiae bub3 mutant strain, stronger effect = higher value
# Method in brief: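 In this screen, a yeast mutant lacking normal mitotic checkpoint function is challenged with compound. Relative growth versus vehicle gives the inhibition value.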
# [12] = NCI Yeast Anticancer Drug Screen. Data for the wt2 strain (AID 169);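 further: 0% = growth of vehicle-treated yeast cultures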; conditions: S. cerevisiae wt2 strain growth inhibition, stronger effect = higher value
# Method in brief: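 Genetically defined yeast strains from a DNA-repair/cell-cycle panel were used. Compound-exposed yeast growth was measured, and the inhibition was calculated relative to vehicle treatment.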
# [13] = NCI Yeast Anticancer Drug Screen. Data for the mlh1 strain (AID 171);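 further: 0% = growth of vehicle-treated control cultures of the same strain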; conditions: S. cerevisiae mlh1 strain growth inhibition, stronger effect = higher value
# Method in brief: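 Here the genetically defined yeast mutant is grown with each compound, and the extent to which its growth falls below that of vehicle-exposed cells is reported.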
# [14] = NCI Yeast Anticancer Drug Screen. Data for the sgs1 strain (AID 173);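 further: 0% = growth of vehicle-only control cultures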; conditions: S. cerevisiae sgs1 mutant, stronger effect = higher value
# Method in brief: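 Relative growth inhibition, referenced to vehicle, was determined in a yeast strain with a defined alteration affecting DNA damage repair or cell cycle control after compound exposure.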
# [15] = NCI Yeast Anticancer Drug Screen. Data for the mlh1 rad18 strain (AID 175); conditions: S. cerevisiae mlh1 rad18 strain growth inhibition, stronger effect = higher value
# Method in brief: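 In this whole-cell yeast screen, a strain with altered DNA damage repair is challenged with compound, and its growth is measured against matched vehicle-treated controls.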
# [16] = NCI Yeast Anticancer Drug Screen. Data for the rad18 strain (AID 177); conditions: S. cerevisiae rad18 mutant growth inhibition, stronger effect = higher value
# Method in brief: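 Screen uses a yeast strain with a defined lesion in DNA damage repair; compound effect is read as loss of growth compared to untreated vehicle cultures.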
# [17] = at 5.0 µM (retest, dose inferred, filed as 0.5)
# [18] = at 50.0 µM (retest, dose inferred, filed as 5.0)
structure (smiles),measurement,setting,value
CCOC(=O)c1[nH]n(-c2ccccc2)c(=O)c1C=NC(=S)C(N)=S,growth inhibition,[1]; at 1.2 µM,24%
same,growth inhibition,[1]; at 3.7 µM,21%
same,growth inhibition,[1]; at 11.0 µM,30%
same,growth inhibition,[1]; at 33.0 µM,71% (active)
same,growth inhibition,[1]; at 100.0 µM,97% (active)
same,growth inhibition,[2]; at 1.2 µM,19%
same,growth inhibition,[2]; at 3.7 µM,8%
same,growth inhibition,[2]; at 11.0 µM,25%
same,growth inhibition,[2]; at 33.0 µM,29%
same,growth inhibition,[2]; at 100.0 µM,98% (active)
same,growth inhibition,[3]; at 1.2 µM,-3%
same,growth inhibition,[3]; at 3.7 µM,-23%
same,growth inhibition,[3]; at 11.0 µM,5%
same,growth inhibition,[3]; at 33.0 µM,30%
same,growth inhibition,[3]; at 100.0 µM,69%
same,growth inhibition,[4]; at 1.2 µM,-6%
same,growth inhibition,[4]; at 3.7 µM,-10%
same,growth inhibition,[4]; at 11.0 µM,-16%
same,growth inhibition,[4]; at 33.0 µM,34%
same,growth inhibition,[4]; at 100.0 µM,97% (active)
same,growth inhibition,[5]; at 1.2 µM,8%
same,growth inhibition,[5]; at 3.7 µM,29%
same,growth inhibition,[5]; [17],-36%
same,growth inhibition,[5]; at 11.0 µM,31%
same,growth inhibition,[5]; at 33.0 µM,90% (active)
same,growth inhibition,[5]; [18],19%
same,growth inhibition,[5]; at 50.0 µM,87.5% (active)
same,growth inhibition,[5]; at 100.0 µM,97% (active)
same,growth inhibition,[6]; at 1.2 µM,5%
same,growth inhibition,[6]; at 3.7 µM,5%
same,growth inhibition,[6]; [17],-22%
same,growth inhibition,[6]; at 11.0 µM,-12%
same,growth inhibition,[6]; at 33.0 µM,96% (active)
same,growth inhibition,[6]; [18],88% (active)
same,growth inhibition,[6]; at 50.0 µM,90.7% (active)
same,growth inhibition,[6]; at 100.0 µM,97% (active)
same,growth inhibition,[7]; at 1.2 µM,-15%
same,growth inhibition,[7]; at 3.7 µM,-15%
same,growth inhibition,[7]; at 11.0 µM,-11%
same,growth inhibition,[7]; at 33.0 µM,95% (active)
same,growth inhibition,[7]; at 100.0 µM,97% (active)
same,growth inhibition,[8]; [17],-4%
same,growth inhibition,[8]; [18],13%
same,growth inhibition,[8]; at 50.0 µM,91% (active)
same,growth inhibition,[9]; at 1.2 µM,-8%
same,growth inhibition,[9]; at 3.7 µM,-7%
same,growth inhibition,[9]; at 11.0 µM,2%
same,growth inhibition,[9]; at 33.0 µM,35%
same,growth inhibition,[9]; at 100.0 µM,97% (active)
same,growth inhibition,[10]; [17],-4%
same,growth inhibition,[10]; [18],12%
same,growth inhibition,[10]; at 50.0 µM,90.4% (active)
same,growth inhibition,[11]; at 1.2 µM,-8%
same,growth inhibition,[11]; at 3.7 µM,-4%
same,growth inhibition,[11]; [17],-27%
same,growth inhibition,[11]; at 11.0 µM,-8%
same,growth inhibition,[11]; at 33.0 µM,8%
same,growth inhibition,[11]; [18],92% (active)
same,growth inhibition,[11]; at 50.0 µM,60.2%
same,growth inhibition,[11]; at 100.0 µM,97% (active)
same,growth inhibition,[12]; at 1.2 µM,-2%
same,growth inhibition,[12]; at 3.7 µM,0%
same,growth inhibition,[12]; at 11.0 µM,7%
same,growth inhibition,[12]; at 33.0 µM,46%
same,growth inhibition,[12]; at 100.0 µM,98% (active)
same,growth inhibition,[13]; at 1.2 µM,22%
same,growth inhibition,[13]; at 3.7 µM,16%
same,growth inhibition,[13]; at 11.0 µM,43%
same,growth inhibition,[13]; at 33.0 µM,96% (active)
same,growth inhibition,[13]; at 100.0 µM,97% (active)
same,growth inhibition,[14]; at 1.2 µM,21%
same,growth inhibition,[14]; at 3.7 µM,27%
same,growth inhibition,[14]; at 11.0 µM,41%
same,growth inhibition,[14]; at 33.0 µM,96% (active)
same,growth inhibition,[14]; at 100.0 µM,97% (active)
same,growth inhibition,[15]; [17],-3%
same,growth inhibition,[15]; [18],92% (active)
same,growth inhibition,[15]; at 50.0 µM,86.3% (active)
same,growth inhibition,[16]; at 1.2 µM,0%
same,growth inhibition,[16]; at 3.7 µM,-4%
same,growth inhibition,[16]; at 11.0 µM,2%
same,growth inhibition,[16]; at 33.0 µM,67%
same,growth inhibition,[16]; at 100.0 µM,97% (active)
Cc1ccc(NC(=O)/C(CC2N=c3c(ccc4c(O)c5ccccc5c(O)c34)=NC2O)=N/NC(C)(C)C)cc1 (stereo unspecified),growth inhibition,[1]; at 1.2 µM,7%
same,growth inhibition,[1]; at 3.7 µM,9%
same,growth inhibition,[1]; at 11.0 µM,33%
same,growth inhibition,[1]; at 33.0 µM,49%
same,growth inhibition,[1]; at 100.0 µM,61%
same,growth inhibition,[2]; at 1.2 µM,-19%
same,growth inhibition,[2]; at 3.7 µM,2%
same,growth inhibition,[2]; at 11.0 µM,-2%
same,growth inhibition,[2]; at 33.0 µM,8%
same,growth inhibition,[2]; at 100.0 µM,-6%
same,growth inhibition,[3]; at 1.2 µM,16%
same,growth inhibition,[3]; at 3.7 µM,34%
same,growth inhibition,[3]; at 11.0 µM,44%
same,growth inhibition,[3]; at 33.0 µM,50%
same,growth inhibition,[3]; at 100.0 µM,54%
same,growth inhibition,[4]; at 1.2 µM,16%
same,growth inhibition,[4]; at 3.7 µM,5%
same,growth inhibition,[4]; at 11.0 µM,-1%
same,growth inhibition,[4]; at 33.0 µM,22%
same,growth inhibition,[4]; at 100.0 µM,22%
same,growth inhibition,[5]; at 1.2 µM,17%
same,growth inhibition,[5]; at 3.7 µM,23%
same,growth inhibition,[5]; [17],-3%
same,growth inhibition,[5]; at 11.0 µM,30%
same,growth inhibition,[5]; at 33.0 µM,54%
same,growth inhibition,[5]; [18],65%
same,growth inhibition,[5]; at 50.0 µM,77.6% (active)
same,growth inhibition,[5]; at 100.0 µM,65%
same,growth inhibition,[6]; at 1.2 µM,15%
same,growth inhibition,[6]; at 3.7 µM,18%
same,growth inhibition,[6]; [17],13%
same,growth inhibition,[6]; at 11.0 µM,38%
same,growth inhibition,[6]; at 33.0 µM,44%
same,growth inhibition,[6]; [18],25%
same,growth inhibition,[6]; at 50.0 µM,1.25%
same,growth inhibition,[6]; at 100.0 µM,35%
same,growth inhibition,[7]; at 1.2 µM,9%
same,growth inhibition,[7]; at 3.7 µM,-9%
same,growth inhibition,[7]; at 11.0 µM,-10%
same,growth inhibition,[7]; at 33.0 µM,0%
same,growth inhibition,[7]; at 100.0 µM,1%
same,growth inhibition,[8]; [17],-7%
same,growth inhibition,[8]; [18],2%
same,growth inhibition,[8]; at 50.0 µM,-0.2%
same,growth inhibition,[9]; at 1.2 µM,-5%
same,growth inhibition,[9]; at 3.7 µM,-2%
same,growth inhibition,[9]; at 11.0 µM,3%
same,growth inhibition,[9]; at 33.0 µM,0%
same,growth inhibition,[9]; at 100.0 µM,1%
same,growth inhibition,[10]; [17],-25%
same,growth inhibition,[10]; [18],-3%
same,growth inhibition,[10]; at 50.0 µM,-19.9%
same,growth inhibition,[11]; at 1.2 µM,-3%
same,growth inhibition,[11]; at 3.7 µM,-2%
same,growth inhibition,[11]; [17],3%
same,growth inhibition,[11]; at 11.0 µM,-1%
same,growth inhibition,[11]; at 33.0 µM,1%
same,growth inhibition,[11]; [18],17%
same,growth inhibition,[11]; at 50.0 µM,33.6%
same,growth inhibition,[11]; at 100.0 µM,-1%
same,growth inhibition,[12]; at 1.2 µM,0%
same,growth inhibition,[12]; at 3.7 µM,1%
same,growth inhibition,[12]; at 11.0 µM,4%
same,growth inhibition,[12]; at 33.0 µM,5%
same,growth inhibition,[12]; at 100.0 µM,7%
same,growth inhibition,[13]; at 1.2 µM,7%
same,growth inhibition,[13]; at 3.7 µM,16%
same,growth inhibition,[13]; at 11.0 µM,10%
same,growth inhibition,[13]; at 33.0 µM,28%
same,growth inhibition,[13]; at 100.0 µM,16%
same,growth inhibition,[14]; at 1.2 µM,3%
same,growth inhibition,[14]; at 3.7 µM,4%
same,growth inhibition,[14]; at 11.0 µM,2%
same,growth inhibition,[14]; at 33.0 µM,1%
same,growth inhibition,[14]; at 100.0 µM,1%
same,growth inhibition,[15]; [17],3%
same,growth inhibition,[15]; [18],32%
same,growth inhibition,[15]; at 50.0 µM,27.4%
same,growth inhibition,[16]; at 1.2 µM,-4%
same,growth inhibition,[16]; at 3.7 µM,12%
same,growth inhibition,[16]; at 11.0 µM,20%
same,growth inhibition,[16]; at 33.0 µM,40%
same,growth inhibition,[16]; at 100.0 µM,18%
